Drawing on PubChem BioAssay (NCI), this text covers growth for 34 compounds.

Structures are written as SMILES. Where “and” joins values, the source holds several entries; their conditions need not be identical. Equal entries are not always repeated. The panel holds about 83,000 compounds, 20% with a hit somewhere; the sample as a whole holds those more often.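 Percent growth is the endpoint: 0 to 100 indicates growth inhibition (40 means 60% inhibition), 0 means no net growth, and negative values indicate cell death.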 Calls of active or inactive are those of the source.

The test system of one test is MCF7 breast. Description: NCI-60 one-dose screen, 48 h (100 = growth as untreated, 0 = no growth, -100 = all killed). To be noted: 10 µM. As for the experimental part:
Growth inhibition of the MCF7 human tumor cell line is measured as a screen for anti-cancer activity. Cells are grown in 96 well plates and exposed to the test compound for 48 hours. Compounds are tested at a single concentration, which is 10^-5 M for most compounds. The reported endpoint is percent growth (GI% or GIPRCNT), where numbers from 0 - 100% represent growth inhibition, and numbers from -100% - 0 represent cell death. For example, a value of 40 represents 60% growth inhibition. A value of 0 means no net growth occurred over the course of the experiment. A value of -40 indicates 40% of cells at the beginning of the experiment died by the end of the experiment. A value of -100 means all cells are dead at the end of the experiment.
NCI-60 Human Tumor Cell Lines Screen was performed using the standard one-dose NCI protocol, which is described in more detail at https://dtp.cancer.gov/discovery_development/nci-60/default.htm.
Compounds with GIPRCNT values below 10 were considered active. Activity score was based on GIPRCNT using the following formula: […]
Score is 0 for GIPRCNT values of 100 or above, 50 for GIPRCNT values of 0, and 100 for GIPRCNT values of -100.
As to `O=c1ccn2c(n1)OC1CC2OC1COC(c1ccccc1)(c1ccccc1)c1ccccc1` (stereo not given), the growth is 95.4% (inactive).
Take `Nc1nc(=S)c2[nH]cnc2[nH]1`: the growth is 8.17% (active) and -0.975% (active).
As for `S=c1nc[nH]c2nc[nH]c12`, the growth is 10.7% (inactive).
With `C#CCOC(=O)C(N)CS` (stereo not given), the growth was 93% (inactive).
For the compound `COc1cc2oc3cc(=O)cc4oc(-c5ccccc5)cc(c2c2c1CCC(c1ccccc1)O2)c43` (stereo not given), the growth is 30% (inactive).

Staying with this test, now noted: 10 µM unless noted.
Consider `Cc1ccc(N)cc1S(=O)(=O)O`, for which the growth is 105% (inactive) and 98.8% (inactive).
With `COc1cc(C2c3cc4c(cc3C(OC(=O)C[n+]3ccccc3)C3COC(=O)C23)OCO4)cc(OC)c1OC` (stereo not given), the growth was 9.23% (active).
Turning to `C(#CCN1CCOCC1)CCCN1CCOCC1`, the growth was 91.9% (inactive) and 99.5% (inactive).
With `COc1cc(NCCCCCNC(C)C)c2ncccc2c1`, the growth is 85.3% (inactive) and 86.4% (inactive).
Take `Cc1cnc(N)s1`: the growth is 95.4% (inactive).
In the case of `CCN(CC)CCNC(=O)c1ccc(NCN2C(=O)NC(c3ccccc3)(c3ccccc3)C2=O)cc1`, the growth was 98.4% (inactive) and 94.6% (inactive).
`COc1ccc(-n2[nH]c3c(cnc4ccccc43)c2=O)cc1`: the growth was 98.8% (inactive) and 93.1% (inactive).
The same measure, in the same setting: in the case of `O=C(O)c1ccc2c3ccc(C(=O)O)c4c(C(=O)O)ccc(c5ccc(C(=O)O)c1c25)c43` it was 93.3% (inactive); in that of `COc1cc2c(cc1O)C(=O)CCCC2`, 91.2% (inactive); in that of `CC(=O)Oc1cc(C(C)C)c(OCCN(C)C)cc1C`, 109% (inactive) and 95.7% (inactive).
As for `CC(=O)Nc1ccc(OC(C)=O)cc1`, the growth was 91.8% (inactive).
Turning to `COC(=O)C(Cc1cn(C(C)=O)c2ccccc12)P(=O)(OC)OC` (stereo not given), the growth was 101% (inactive).
On the same count and under the same terms, for `O=S(=O)(O)c1ccc2cc(O)ccc2c1` the value was 99.8% (inactive); for `CCOC(=O)C1=C(C)NC(C)=C(C(=O)OCC)C1`, 102% (inactive) and 115% (inactive); for `COc1ccc(CCn2cnn3c(=O)c4ccccc4nc3c2=O)cc1OC`, 106% (inactive) and 100% (inactive).
Consider `CC(O)CCNC(c1ccccc1)C(O)c1ccccc1` (stereo not given), for which the growth is 99.9% (inactive).
Regarding `CC(=O)Oc1ccc(C(c2ccc(OC(C)=O)cc2)c2ccccn2)cc1`, the growth is 20.6% (inactive) and 34.8% (inactive).
As for `Clc1ccc(/C=C/c2ccc3ccccc3n2)cc1`, the growth is 15.1% (inactive) and 65.5% (inactive) and 67.1% (inactive).
In the case of `O=C1c2cccnc2-c2ncccc21`, the growth was 109% [100 µM] (inactive).
Regarding `CSc1nc(N)c(N)c(N)n1`, the growth is 105% (inactive).
`NCCSSC/C=C\CSSCCN`: the growth is 97.2% (inactive).
Regarding `CC(C)(C)C1=CC(=O)C(C(C)(C)C)=CC1=O`, the growth is 86.5% (inactive) and 97.2% (inactive).
For `O=C(NC(CSSCC(NC(=O)OCc1ccccc1)C(=O)O)C(=O)O)OCc1ccccc1` (stereo not given), the growth is 94.3% (inactive) and 93.2% (inactive).
On to `CCCCCc1cc[n+](CC(=O)c2ccccc2)cc1`, for which the growth was 104% (inactive) and 93.7% (inactive).
On to `CC(C)(C)OC(=O)NCCc1ccc(N)cc1`, for which the growth was 99.2% (inactive).
As for `OCc1cccc(F)c1`, the growth was 62.1% (inactive).
As to `O=[N+]([O-])c1ccc(NC2CCCCC2)nc1`, the growth was 110% (inactive) and 102% (inactive).
As for `CC(NC(=O)CCl)c1ccccc1` (stereo not given), the growth is 94% (inactive).
As to `O=[N+]([O-])c1ccc(NC(c2ccccc2)c2ccc3cccnc3c2O)cc1` (stereo not given), the growth was 17.3% (inactive).

The test is the same for the next values; noted with them: 50 µM.
Turning to `S=c1nc[nH]c2nc[nH]c12`, the growth is 6.35% (active).

The same test, now with this note: 100 µM.
`O=c1ccn2c(n1)OC1CC2OC1COC(c1ccccc1)(c1ccccc1)c1ccccc1` (stereo not given): the growth was 46.7% (inactive).
As for `C#CCOC(=O)C(N)CS` (stereo not given), the growth was 90.4% (inactive) and 76.4% (inactive).
On the same count and under the same terms, for `COc1cc2oc3cc(=O)cc4oc(-c5ccccc5)cc(c2c2c1CCC(c1ccccc1)O2)c43` (stereo not given) the value was 19.2% (inactive) and 3.41% (active).

Still in this test, the particulars now being: 250 µM.
Take `Nc1nc(=S)c2[nH]cnc2[nH]1`: the growth was -5.31% (active) and -50.8% (active).

The test is the same for the next values; noted with them: 750 µM.
Turning to `S=c1nc[nH]c2nc[nH]c12`, the growth was 4.16% (active) and -35.5% (active).
